“And” between values parts separate entries of the source, which are not always exact repeats. Identical values can stand only once. Out of some 260,000 compounds screened, about 1,500 (0.58%) were called active. Not shown: some 5% with an inconclusive outcome.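 How the source made its calls: active means inhibition above a set limit at one or more doses, reproduced on every date tested; inconclusive means results disagree between test dates, or hit never tested in dose response; inactive means the rest.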 The list is a sample of the results. Potency and affinity values are given separately.
The compounds below were run against Virion infectivity factor (Human immunodeficiency virus type 1 group M subtype B (isolate BH10)) + Virion infectivity factor (Human immunodeficiency virus type 1 group M subtype B (isolate BRU/LAI)) + Virion infectivity factor (Human immunodeficiency virus type 1 group M subtype B (isolate PCV12)) + Virion infectivity factor (Human immunodeficiency virus type 1 group M subtype B (isolate HXB2)) + DNA dC->dU-editing enzyme APOBEC-3G (Homo sapiens) (UniProt P69720+P69721+P69722+P69723+Q9HC16) (assay: inhibitors of Vif binding to APOBEC3G peptide, primary screen, biochemical, TR-FRET, GST-Vif 1-94, biotin-A3G peptide, dose response retest (AID 1117319;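 further: Vif residues 1-94 fused to GST binding biotinylated APOBEC3G peptide 110-148; 0% = full assay without inhibitor and 100% = GST in place of GST-Vif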)). Settings: stronger effect = higher value.

inhibition, inactive:
O=C1c2ccc([N+](=O)[O-])cc2C(=O)N1CNc1ccccn1 3.96%
N#CCCN(Cc1ccccc1)C(=O)c1nccnc1C(=O)O -11%
O=C(N/N=C/c1cn(Cc2ccccc2)c2ccccc12)c1cccnc1 -5.6%
O=C(N/N=C/c1cn(Cc2ccccc2)c2ccccc12)c1ccncc1 8.92%
Cc1ccc(S(=O)(=O)Cc2c(C)noc2C)cc1 3.86%
O=C(/C=C/c1ccc(O)cc1)c1ccc(O)cc1O 9.02%
O=CN/C=C/c1cccc(O)c1 -10.2%
Cc1cc(C)c(S(=O)(=O)N2CCCCC2)c(C)c1N(C)S(=O)(=O)c1ccccc1 -2.38%
Cc1cc(C)c(S(=O)(=O)N2CCCCC2)cc1N(C)S(=O)(=O)c1ccc(Cl)cc1 17.4% and -11.3%
Cc1ccc(C2C(C#N)=C(N)N(c3cccnc3)C3=C2C(=O)CCC3)c(C)c1 (stereo unspecified) -5.44%
CN(C)N1C(N)=C(C#N)C(c2ccccc2)C2=C1CCCC2=O (stereo unspecified) 9.57%
COc1cc(C2C(C#N)=C(N)N(N(C)C)C3=C2C(=O)CCC3)ccc1O (stereo unspecified) 3.96%
CN(C)N1C(N)=C(C#N)C(c2cccnc2)C2=C1CC(C)(C)CC2=O (stereo unspecified) -8.23%
CC(C)(C)NC(=O)CSc1nc(O)cc(=O)[nH]1 6.41%
CCC1=NN(C(=O)Cc2ccc([N+](=O)[O-])cc2)C(O)(C(F)(F)F)C1 (stereo unspecified) 17.1%
CC1CN(c2ccccc2)CCN1Cc1nc(Cc2ccccc2)no1 (stereo unspecified) -4.62%
Cc1ccc(-c2csnn2)cc1 -3.52%
O=C(Nc1ccc(Cl)cc1)c1cncs1 -5.16%
COC(=O)CSC(=S)N1CCCC(C)C1 (stereo unspecified) -1.45%
COc1ccc(Nc2nc(OC)nc(OC)n2)cc1 2.78%
COc1ccc(Nc2c(C)cccc2C)cc1 -5.1%
Cc1ccccc1-n1c(-c2ccc(Cl)cc2)cnc1SCC(=O)NC1CCS(=O)(=O)C1 (stereo unspecified) -0.29%
Oc1ccc(-c2cn3c(n2)SCC3)cc1 1.62%
Cc1ccc(-c2cn3c(n2)SCC3)cc1 -0.83%
CC(=O)c1cccc(CN2CCN(Cc3ccc(C)cc3)C(CCO)C2)c1 (stereo unspecified) -2.61%
COC(=O)C(C)(C)ONC(=O)Nc1ccccc1Br 23.3%
CC1(C)Cc2c(C#N)c(N3CCN(C(=O)c4ccccc4Cl)CC3)nc(-c3ccco3)c2CS1 15%
CC1CCN(c2nc(-c3ccco3)c3c(c2C#N)CC(C)(C)OC3)CC1 27.3%
COC(=O)C1=C(C)Nc2nnnn2C1c1cc(OC)ccc1OC (stereo unspecified) -7.75%
CCCCN(CC)CCNC(=O)c1nn(-c2ccc(OC)cc2)c(=O)c2c1c1ccccc1n2C 6.38%
CCCOc1ccccc1C1NC(=O)NC(C)=C1C(=O)OCc1ccccc1 (stereo unspecified) -9.5%
CCCCOc1ccccc1C1NC(=O)NC(C)=C1C(=O)OCCOCC (stereo unspecified) 2%
CCc1nnc(NS(=O)(=O)c2ccc(NC(=S)Nc3ccc(F)cc3)cc2)s1 -0.27%
CCN1/C(=C/C(C)=C/c2sc3ccccc3[n+]2CC)Sc2ccccc21 -17.9%
CC[n+]1c(/C=C/C=C/N(C(C)=O)c2ccccc2)sc2ccccc21 8.36%
CCN(CC)CCN=C1CCCc2ccccc2N1 0.69%
O=C(Nc1cccc(S(=O)(=O)N2CCOCC2)c1)c1cc2ccccc2o1 -1.28%
CC(=O)Oc1ccc(/C=N/NS(=O)(=O)c2ccccc2)cc1 -10.3%
Cc1ccc(S(=O)(=O)c2c(N)n(Cc3ccco3)c3nc4ccccc4nc23)cc1 2.43%
Cc1ccc(S(=O)(=O)c2c(N)n(Cc3ccco3)c3nc4ccccc4nc23)cc1C 5.39%
Cc1ccn2c(/C=N/OCc3ccc(F)cc3)c(-c3ccc(Cl)cc3)nc2c1 -1.15%
CCCCN(CCCC)CC1OCc2ccccc2CO1 -2.33%
COc1ccc(-c2nn(-c3ccccc3)cc2CNC[C@H]2O[C@@H](n3cnc(C(N)=O)n3)[C@H](O)[C@@H]2O)cc1 12.8%
CCC(C)Nc1nc(C)nc2c1oc1ccccc12 (stereo unspecified) -0.82%
CC(=O)c1sc(=S)n(Cc2ccccc2)c1C -9.02%
COc1cc2c(cc1OC)C(Cc1ccc(O)cc1)NCC2 (stereo unspecified) 16.4%
COc1cc2c(cc1O)C(Cc1ccc(O)cc1)NCC2 (stereo unspecified) -2.34%
CC(Oc1ccccc1F)c1nnc(SCC(=O)NCc2ccc3c(c2)OCO3)o1 (stereo unspecified) -7.49%
COc1ccc(-n2cc(-c3ccc(Cl)cc3)[nH]c2=S)cc1 -54.3%
O=C(c1ccc(Cl)cc1)C1CCCN(Cc2cccn2-c2ccccn2)C1 (stereo unspecified) -9.46%
CCOc1cc(C(=S)N2CCOCC2)ccc1OC(=O)c1ccc(C)cc1 4.9%
N#C/C(=C(/O)COc1ccc(Cl)cc1)c1nc2ccccc2s1 5.6%
CCC(NC(C)C)C(O)c1ccc(O)c(O)c1 (stereo unspecified) -1.98%
CNC[C@H](O)c1cccc(O)c1 -0.43%
CC(C)NCC(O)c1ccc(NS(C)(=O)=O)cc1 (stereo unspecified) 4.04%
COc1ccc([C@H](C)NC[C@H](O)c2ccc(O)c(NC=O)c2)cc1 26%
CCC(c1ccccc1)C(CC)c1cc(O)c(O)c(O)c1 (stereo unspecified) 27.3%
CC(C)NCC(O)c1cc(O)cc(O)c1 (stereo unspecified) 5.35%
CN1/C(=C\C(=O)COC(=O)c2ccccc2O)C(C)(C)c2ccccc21 -8.33%
Cc1occc1-c1nnc(SCC(=O)Nc2ccccc2)n1C 1.99%
Oc1cccc(/C=N/N2CCN(c3ccccn3)CC2)c1 3.52%
CCN(CC)S(=O)(=O)c1cccc(-c2nn(-c3ccccc3)cc2/C=C(\C#N)C(=O)NCc2ccco2)c1 -3.43%
CCOc1ccc(CCNC(=O)C2CC=CCC2C(=O)OC(C)C)cc1OCC (stereo unspecified) 0.89%
CCOc1ccc(CCNC(=O)C2CCN(S(=O)(=O)N3CCC(C)CC3)CC2)cc1OCC -6.54%
CCOC(=O)c1[nH]c2cc(OC)c(OC)cc2c1NC(=O)CN1CCN(c2ccc(OC)cc2)C(C)C1 (stereo unspecified) 23%
Cc1cc(C(=O)N/N=C/c2ccc(-c3cccc(Cl)c3)o2)n[nH]1 -2.03%
Cc1ccc(-c2cc(N)n(-c3ccc(C)cc3)n2)cc1 -11.3%
Cc1ccc(-c2cc(N)n(-c3ccccc3)n2)cc1 -2.7%
CCOC(=O)c1ccc(N2C(=O)C3CC=C(C)CC3C2=O)cc1 (stereo unspecified) 24.6%
O=C(N/N=C/c1cccnc1)c1ccccc1 -11.7%
COc1ccc(C(=O)N/N=C/c2c(CO)cnc(C)c2O)cc1 8.42%
O=C(N/N=C\c1cccnc1)c1ccccc1O -5.54%
Cc1ncc(CO)c(/C=N/NC(=O)c2cc(Br)ccc2O)c1O 11%
Cc1ccc(NC2=NCCCCC2)cc1 0.64%
CCN(CC)C(=O)[C@H]1C[C@H](CC(=O)NC(C)(C)C)C(=O)N2CCc3c([nH]c4ccc(Cl)cc34)[C@]12C -8.68%
CNC(=O)CN(C1CCCCC1)S(=O)(=O)c1ccc(F)cc1 -2.39%
Cn1cccc1Cc1nnc(SCC(=O)NCc2ccco2)n1CCc1ccccc1 1.07%
CC1C/C(=C/c2cccn2C)C(=O)/C(=C/c2cccn2C)C1 (stereo unspecified) 32.9%
Cn1cccc1/C=C1\CC(C(C)(C)C)C/C(=C\c2cccn2C)C1=O (stereo unspecified) 1.11%
O=C1/C(=C/c2ccccc2)SC(=S)N1N1C(=O)C2CC2C1=O (stereo unspecified) -1.11%
CC(C)Cc1nnc(NC(=O)c2cccc(S(=O)(=O)N3CCN(C)CC3)c2)s1 3.22%
O=C(/C=C/c1ccccc1[N+](=O)[O-])OCC(=O)c1ccccc1 -4.21%
Cc1ccc(C(=O)CSc2nc3cccnc3n2C)cc1 6.72%
O=C(COc1cc(Cl)c(Cl)cc1Cl)NCCN1CCOCC1 8.15%
Cc1nnc(NC(=O)CCC(=O)NCc2ccco2)s1 6.21%
NC(=O)COC(=O)c1ccc(-c2ccccc2)cc1 -9.63%
NC(=O)COC(=O)c1ccc(C(=O)C(=O)c2ccccc2)cc1 4.49%
O=C(CSC(=S)N1CCOCC1)Nc1ncc2c(n1)CCCC2=O 1.41%
O=C(NCC(O)c1ccccc1)c1cccs1 (stereo unspecified) -7.1%
Cc1sc(NC(=O)c2ccco2)c(CN2CCN(c3ccccn3)CC2)c1C 17.2%
NC(=O)N/N=C/c1ccc(-c2ccc([N+](=O)[O-])cc2)o1 0.97%
O=C(O)c1cc(-c2ccc(/C=N/Nc3ccc([N+](=O)[O-])cn3)o2)ccc1Cl 5.44%
O=C(CCNC(=O)c1ccc([N+](=O)[O-])cc1)Nc1cc(Cl)ccc1N1CCOCC1 -3.46%
CCCCC(=O)NC(=S)Nc1cc(C(=O)O)ccc1OC 6.07%
CC(=O)NC(=S)Nc1cc(C(=O)O)ccc1Cl -3.72%
CCCCC(c1nnnn1CCOC)N1CCN(C(=O)c2ccco2)CC1 (stereo unspecified) 32.8% and -5.2%
